# Data from PubChem BioAssay (Tox21).
# Records with an inconclusive call do not appear. Entries that show only a call come without a potency. Activity calls are given as the source filed them. Calls follow the shape of the dose curve; as a rule, active = well fitted cell-killing curve with a large enough effect in the repeat runs; inconclusive = weak or mixed curves, or effect the other way; inactive = flat fitted curve, though single readings scatter.
# Assays:
# [1] = cAMP Responsive Elements (CRE) small molecule antagonists, cell-based qHTS assay: qHTS cell viability counter screen (AID 2060913); also: nearly all actives have a fitted effect of over 40% in size
# Summary of the method: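 CRE-bla HEK293T cells (2,000/well, 18 h) given compound plus NKH477 0.25 uM final for 3 h at 37C; viability counter-screen by CellTiter-Glo luminescence in same wells after 30 min.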
# [2] = cAMP Responsive Elements (CRE) small molecule agonists, cell-based qHTS assay: qHTS cell viability counter screen (AID 2060914);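 also: viability read after 3 h of compound exposure; nearly all actives have a fitted effect of over 50% in size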
# Summary of the method: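 Cells are seeded and incubated 18 h, treated with compounds in DMSO for 3 h, read for the bla reporter, then given CellTiter-Glo; luminescence is measured after 30 min at room temperature.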
# Potency is read from the fitted curve at half-maximal effect.
Compound,Potency [1],Potency [2]
CCOP(=S)(OCC)SCCSCC,inactive,inactive
Oc1c(Br)c(Br)c(Br)c(Br)c1Br,,inactive
CCOP(=O)(OCC)Oc1ccc([N+](=O)[O-])cc1,inactive,inactive
Cc1ccc(O)c(C)c1,inactive,inactive
CC(=O)c1cc2c(cc1C)C(C)(C)C(C)CC2(C)C (stereo not drawn),inactive,inactive
CN(C)NC(=O)CCC(=O)O,inactive,inactive
COCCC#N,inactive,inactive
c1ccc(Nc2ccc3ccccc3c2)cc1,inactive,inactive
C=C(Cl)CCl,inactive,inactive
c1ccc2c(c1)CCNC2,inactive,inactive
O=C(O)c1cc(Oc2ccc(C(F)(F)F)cc2Cl)ccc1[N+](=O)[O-],inactive,inactive
CCn1cc[n+](C)c1 (tested in a mixture with another compound),inactive,inactive
O=[Se]=O,30.4 µM (active),17.1 µM (active)
CN1[C@@H]2CC[C@H]1CC(OC(=O)c1cc(Cl)cc(Cl)c1)C2 (stereo partly drawn),inactive,inactive
O=S(=O)(c1ccc(Cl)cc1)c1cc(Cl)c(Cl)cc1Cl,inactive,inactive
CN(C)C(=O)Nc1cccc(C(F)(F)F)c1,inactive,inactive
Cc1ccccc1CCl,inactive,inactive
Clc1ccccc1-c1nnc(-c2ccccc2Cl)nn1,inactive,inactive
O=C(O)C1C(C(=O)O)C2(Cl)C(Cl)=C(Cl)C1(Cl)C2(Cl)Cl (stereo not drawn),inactive,inactive

Compound,Potency [1],Potency [2]
CN(C)c1ccc(N)cc1,inactive,inactive
CCN(CC)C(=O)SCc1ccc(Cl)cc1,,inactive
CC1CCC(=O)O1 (stereo not drawn),inactive,inactive
CCCCN(CC)c1c([N+](=O)[O-])cc(C(F)(F)F)cc1[N+](=O)[O-],inactive,inactive
O=NN1CCOCC1,,inactive
C[N+](C)(C)CC(=O)O,inactive,inactive
OCCCCO,inactive,inactive
N#CCc1ccc(Cl)cc1,inactive,inactive
N#CC(C#N)=C(C#N)C#N,inactive,inactive
C[C@]12CCC(=O)C[C@@H]1CC[C@@H]1[C@@H]2CC[C@]2(C)[C@@H](O)CC[C@@H]12,,inactive
CC(C)N(C(=O)SCC(Cl)=C(Cl)Cl)C(C)C,inactive,inactive
COP(=O)(O)OC,inactive,inactive
CON(C)C(=O)Nc1ccc(Br)c(Cl)c1,,inactive
[O-][Br+2]([O-])O,,inactive
CCCCn1cc[n+](C)c1,,inactive
Cn1cc[n+](C)c1 (tested in a mixture with another compound),inactive,inactive
S=C=S,,inactive
O=[N+]([O-])c1cccc(O)c1,inactive,inactive
CNC(=O)Oc1ccc(N(C)C)c(C)c1,inactive,inactive
